PubChem BioAssay (Tox21)
Records with an inconclusive call do not appear. The source made the active and inactive calls. Unless noted, calls come from the whole dose curve; as a rule, active = well fitted curve in the direction sought with a large enough effect in the repeat runs; inconclusive = weak or mixed curves; inactive = no such curve, though single readings can be large; an effect the other way counts as inactive or inconclusive.

Key:
[1] = qHTS assay to identify aromatase inhibitors - cell viability counter screen (AID 743084);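 note: cells stimulated with testosterone during compound exposure; nearly all actives have a fitted effect of over 55% in size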
[2] = target: Aryl hydrocarbon receptor (Homo sapiens) (UniProt P35869); assay: qHTS assay to identify small molecule that activate the aryl hydrocarbon receptor (AhR) signaling pathway (AID 743085); note: nearly all actives have a fitted effect of over 15% in size; note: potency is the fitted concentration of half-maximal effect;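 for activation: HG2L7.5c1 human HepG2 liver cells with stably integrated DRE-driven firefly reporter; series mostly up to about 70 µM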
Sequence of Aryl hydrocarbon receptor (Homo sapiens) (P35869 whole entry, looked up): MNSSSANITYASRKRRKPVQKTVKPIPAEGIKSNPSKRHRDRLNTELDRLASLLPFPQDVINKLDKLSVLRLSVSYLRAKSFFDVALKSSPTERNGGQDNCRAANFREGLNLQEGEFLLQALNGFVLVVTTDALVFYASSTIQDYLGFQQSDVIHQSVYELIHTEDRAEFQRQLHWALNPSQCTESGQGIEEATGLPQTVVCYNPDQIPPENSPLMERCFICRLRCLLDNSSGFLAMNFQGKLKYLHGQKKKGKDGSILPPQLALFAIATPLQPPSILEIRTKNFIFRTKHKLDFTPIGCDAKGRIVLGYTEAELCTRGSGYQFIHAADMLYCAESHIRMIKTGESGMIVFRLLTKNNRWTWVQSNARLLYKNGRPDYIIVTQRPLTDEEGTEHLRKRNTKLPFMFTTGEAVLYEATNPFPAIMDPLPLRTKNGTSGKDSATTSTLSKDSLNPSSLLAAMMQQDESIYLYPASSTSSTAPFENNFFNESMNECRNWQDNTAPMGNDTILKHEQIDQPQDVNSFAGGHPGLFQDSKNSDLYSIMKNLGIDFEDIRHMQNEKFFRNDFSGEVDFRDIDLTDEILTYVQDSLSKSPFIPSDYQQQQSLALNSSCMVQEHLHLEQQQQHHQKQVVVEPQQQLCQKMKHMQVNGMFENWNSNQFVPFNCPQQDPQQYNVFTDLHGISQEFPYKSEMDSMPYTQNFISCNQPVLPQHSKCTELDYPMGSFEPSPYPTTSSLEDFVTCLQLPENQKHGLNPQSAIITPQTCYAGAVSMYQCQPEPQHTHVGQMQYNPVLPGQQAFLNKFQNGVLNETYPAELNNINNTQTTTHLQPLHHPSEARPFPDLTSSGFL
Summary of the method: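 Stably transfected human liver carcinoma cells (HG2L7.5c1; 20 DRE-firefly luciferase) were incubated 5 h, dosed, and kept 24 h at 37C. Agonism was scored from increased luciferase luminescence.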

[3] = qHTS assay to identify small molecule that activate the aryl hydrocarbon receptor (AhR) signaling pathway - cell viability counter screen (AID 743086);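 note: HepG2 liver cells carrying the AhR DRE luciferase reporter; series mostly up to about 70 µM; nearly all actives have a fitted effect of over 45% in size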
Summary of the method: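 HepG2-AhR-luc (HG2L7.5c1) cells, 4000/well, were preincubated 5 h at 37C, exposed to compound in qHTS format for 24 hr at 37C, then given CellTiter-Fluor for 30 min; viability was read as fluorescence in the reporter wells.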

[4] = target: Peroxisome proliferator-activated receptor gamma (Homo sapiens) (UniProt P37231); assay: qHTS assay to identify small molecule agonists of the peroxisome proliferator-activated receptor gamma (PPARg) signaling pathway (AID 743094; active = well fitted activation curve with a large enough effect in the signal ratio in the repeat runs, not every such curve was filed as active; the % refers to the signal ratio)
Sequence of Peroxisome proliferator-activated receptor gamma (Homo sapiens) (P37231 whole entry, looked up): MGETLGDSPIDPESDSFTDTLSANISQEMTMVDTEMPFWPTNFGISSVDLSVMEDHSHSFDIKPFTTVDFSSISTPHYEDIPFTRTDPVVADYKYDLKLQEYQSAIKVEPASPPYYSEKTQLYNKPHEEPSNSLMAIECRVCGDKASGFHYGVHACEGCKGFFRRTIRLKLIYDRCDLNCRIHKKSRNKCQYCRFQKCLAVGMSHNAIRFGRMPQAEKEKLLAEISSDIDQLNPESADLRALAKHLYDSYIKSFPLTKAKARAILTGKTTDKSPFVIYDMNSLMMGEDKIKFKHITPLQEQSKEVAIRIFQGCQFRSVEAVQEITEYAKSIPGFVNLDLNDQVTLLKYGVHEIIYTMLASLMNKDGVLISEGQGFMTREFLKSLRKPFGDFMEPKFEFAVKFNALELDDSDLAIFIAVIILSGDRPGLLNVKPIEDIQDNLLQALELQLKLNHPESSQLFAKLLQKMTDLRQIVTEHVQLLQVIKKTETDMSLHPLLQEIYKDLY
Summary of the method: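 Reporter activation was scored by fluorescence of cleaved LiveBLAzer B/G substrate (1 h, room temperature) in PPARg-bla HEK293H cells previously treated 17 h at 37C with DMSO-dissolved compounds.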

[5] = target: Peroxisome proliferator-activated receptor gamma (Homo sapiens) (UniProt P37231); assay: qHTS assay to identify small molecule antagonists of the peroxisome proliferator-activated receptor gamma (PPARg) signaling pathway (AID 743191; calls by dose curve; note: series mostly up to about 63 µM; nearly all actives have a fitted effect of over 30% in size)
Summary of the method: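 GeneBLAzer PPARg UAS-bla HEK293H cells carrying a UAS-driven beta-lactamase reporter were plated at 3000 cells/well, preincubated 5 h at 37C, then given compound for 17 h at 37C; LiveBLAzer B/G FRET substrate was read after 1 h at room temperature.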

[6] = qHTS assay to identify small molecule antagonists of the peroxisome proliferator-activated receptor gamma (PPARg) signaling pathway - cell viability counter screen (AID 743194); note: nearly all actives have a fitted effect of over 55% in size
Summary of the method: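 PPARg-UAS-bla HEK293H cells were plated, rested 5 h at 37 C, then treated with compounds plus rosiglitazone (50 nM final) for 17 h at 37 C; viability was then read by CellTiter-Glo luminescence after 30 min at room temperature.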

[7] = qHTS assay for small molecule agonists of the antioxidant response element (ARE) signaling pathway (AID 743202; active = well fitted activation curve with a large enough effect in the signal ratio in the repeat runs, not every such curve was filed as active; the % refers to the signal ratio)
Summary of the method: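 Following a 16 h, 37 C exposure of reporter HepG2 cells (ARE-driven beta-lactamase, 2,000 cells/well) to compounds, FRET substrate was applied for 2 h at room temperature and fluorescence intensity recorded.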

[8] = qHTS assay for small molecule agonists of the antioxidant response element (ARE) signaling pathway - cell viability counter screen (AID 743203; calls by dose curve; note: nearly all actives have a fitted effect of over 55% in size)
Summary of the method: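 Viability counter screen: stably transfected ARE-bla HepG2 line, 16 hrs compound exposure at 37C/5% CO2, ATP-based CellTiter-Glo luminescence measured in the reporter wells.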

[9] = qHTS assay for small molecule activators of the heat shock response signaling pathway - cell viability counter screen (AID 743209); note: nearly all actives have a fitted effect of over 50% in size
Summary of the method: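 Viability of HSE-bla HeLa cells is measured with CellTiter-Glo in the wells already used for the reporter read. Compound exposure lasts 5 h at 37 C, and luminescence is read after 30 min at room temperature.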

[10] = qHTS assay for small molecule activators of the heat shock response signaling pathway (AID 743210; active = well fitted activation curve with a large enough effect in the signal ratio in the repeat runs, with a control signal flat, not every such curve was filed as active; the % refers to the signal ratio; note: series mostly up to about 63 µM)
Summary of the method: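 Heat shock element–beta-lactamase HeLa reporter cells; qHTS with compounds for 5 h at 37 C; detection by FRET substrate fluorescence after 2.5 h at RT.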

[11] = qHTS assay to identify small molecule agonists of the peroxisome proliferator-activated receptor delta (PPARd) signaling pathway - cell viability counter screen (AID 743211); note: nearly all actives have a fitted effect of over 55% in size
Summary of the method: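 In the same wells used for beta-lactamase reporter measurement, cytotoxicity is scored by CellTiter-Glo. HEK293H PPARd-bla cells receive compound for 17 h at 37C following a 5 h settling period.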

[12] = target: Peroxisome proliferator-activated receptor delta (Homo sapiens) (UniProt Q03181); assay: qHTS assay to identify small molecule agonists of the peroxisome proliferator-activated receptor delta (PPARd) signaling pathway (AID 743212; calls by dose curve)
Sequence of Peroxisome proliferator-activated receptor delta (Homo sapiens) (Q03181 whole entry, looked up): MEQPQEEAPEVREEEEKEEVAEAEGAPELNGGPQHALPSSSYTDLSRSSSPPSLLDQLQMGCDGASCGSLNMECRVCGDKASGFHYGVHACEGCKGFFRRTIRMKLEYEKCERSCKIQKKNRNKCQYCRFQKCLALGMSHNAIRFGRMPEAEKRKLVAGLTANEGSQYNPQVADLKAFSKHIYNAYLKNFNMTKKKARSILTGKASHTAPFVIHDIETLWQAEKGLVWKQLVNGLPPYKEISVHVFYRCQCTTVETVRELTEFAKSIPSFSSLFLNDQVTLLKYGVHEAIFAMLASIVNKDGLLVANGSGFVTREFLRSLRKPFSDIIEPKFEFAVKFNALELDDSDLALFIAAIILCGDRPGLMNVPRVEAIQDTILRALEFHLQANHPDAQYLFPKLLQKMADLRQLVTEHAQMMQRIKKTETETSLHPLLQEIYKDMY
Summary of the method: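 Beta-lactamase reporter read by fluorescence (LiveBLAzer B/G FRET, 2 h, room temperature). Test agents, in DMSO, incubated at 37 C with PPARd-bla HEK293H cells.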

[13] = target: Bile acid receptor (Homo sapiens) (UniProt Q96RI1); assay: qHTS assay to identify small molecule antagonists of the farnesoid-X-receptor (FXR) signaling pathway (AID 743217; active = well fitted inhibition curve with a large enough effect in the signal ratio in the repeat runs, not every such curve was filed as active; the % refers to the signal ratio)
Sequence of Bile acid receptor (Homo sapiens) (Q96RI1 whole entry, looked up): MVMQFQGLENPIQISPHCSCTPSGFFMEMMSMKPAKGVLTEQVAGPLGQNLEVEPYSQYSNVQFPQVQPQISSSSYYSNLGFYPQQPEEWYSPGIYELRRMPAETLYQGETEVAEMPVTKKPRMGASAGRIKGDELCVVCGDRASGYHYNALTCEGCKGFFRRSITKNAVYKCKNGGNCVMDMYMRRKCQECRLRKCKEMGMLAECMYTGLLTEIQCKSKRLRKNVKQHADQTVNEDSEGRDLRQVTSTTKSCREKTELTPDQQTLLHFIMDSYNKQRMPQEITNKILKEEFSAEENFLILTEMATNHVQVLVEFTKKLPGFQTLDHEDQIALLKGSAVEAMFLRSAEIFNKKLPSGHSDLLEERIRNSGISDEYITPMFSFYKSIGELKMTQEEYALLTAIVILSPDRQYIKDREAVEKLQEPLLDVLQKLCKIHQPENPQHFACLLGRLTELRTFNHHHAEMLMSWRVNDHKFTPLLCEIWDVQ
Summary of the method: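 Screen of the Tox21 10K library in quantitative HTS format using FXR-UAS-bla HEK 293T reporter cells. Agonist chenodeoxycholic acid, 50 uM final, added with compounds; 16 h incubation at 37 °C; beta-lactamase FRET fluorescence measured.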

[14] = qHTS assay to identify small molecule agonists of the farnesoid-X-receptor (FXR) signaling pathway - cell viability counter screen (AID 743218); note: nearly all actives have a fitted effect of over 45% in size
Summary of the method: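 Viability of FXR-bla HEK 293T cells is measured by ATP-based CellTiter-Glo luminescence following 16 h compound treatment at 37 C and a prior 2 h room-temperature beta-lactamase substrate step.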

[15] = target: Bile acid receptor (Homo sapiens) (UniProt Q96RI1); assay: qHTS assay to identify small molecule agonists of the farnesoid-X-receptor (FXR) signaling pathway (AID 743220; active = well fitted activation curve with a large enough effect in the signal ratio in the repeat runs, not every such curve was filed as active; the % refers to the signal ratio)
Summary of the method: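 FXR-UAS-bla HEK 293T cells carrying a UAS-driven beta-lactamase reporter were plated for 5 h at 37C/5% CO2, then exposed to DMSO-dissolved Tox21 10K compounds for 16 h at 37C. A LiveBLAzer B/G FRET substrate was loaded for 2 h at room temperature before fluorescence reading.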

[16] = qHTS assay to identify small molecule antagonists of the farnesoid-X-receptor (FXR) signaling pathway - cell viability counter screen (AID 743221; active = well fitted cell-killing curve with a large enough effect in the repeat runs, not every such curve was filed as active; note: nearly all actives have a fitted effect of over 50% in size)
Summary of the method: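 Here viability was scored by luminescence after CellTiter-Glo addition to wells already read for beta-lactamase. Prior treatment: compound plus CDCA (50 uM final), 16 h, 37 C, HEK 293T FXR-bla cells.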

[17] = qHTS assay to identify small molecule antagonists of the peroxisome proliferator-activated receptor delta (PPARd) signaling pathway - cell viability counter screen (AID 743213); note: nearly all actives have a fitted effect of over 50% in size
Summary of the method: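 Agonist-stimulated (L165041, 300 nM final) HEK293H PPARd UAS-bla cells are exposed to compounds for 17 h at 37 C, and ATP-based luminescence (CellTiter-Glo) from the same wells reports cytotoxicity.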

[18] = target: Vitamin D3 receptor (Homo sapiens) (UniProt P11473); assay: qHTS assay to identify small molecule agonists of the vitamin D receptor (VDR) signaling pathway (AID 743222; calls by dose curve)
Sequence of Vitamin D3 receptor (Homo sapiens) (P11473 whole entry, looked up): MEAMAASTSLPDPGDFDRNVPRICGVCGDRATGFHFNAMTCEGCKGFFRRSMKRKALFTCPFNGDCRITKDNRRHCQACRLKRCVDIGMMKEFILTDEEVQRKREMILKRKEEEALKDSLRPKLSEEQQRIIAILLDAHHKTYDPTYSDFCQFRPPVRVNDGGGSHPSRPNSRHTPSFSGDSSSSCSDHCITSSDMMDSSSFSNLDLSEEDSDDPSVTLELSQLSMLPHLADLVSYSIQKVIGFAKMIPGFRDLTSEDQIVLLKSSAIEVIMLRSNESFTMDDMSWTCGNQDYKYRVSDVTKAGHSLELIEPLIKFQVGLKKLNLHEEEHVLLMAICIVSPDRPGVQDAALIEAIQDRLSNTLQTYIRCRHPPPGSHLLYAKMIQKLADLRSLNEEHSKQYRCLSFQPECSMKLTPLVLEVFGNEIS
Summary of the method: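 Fluorescence from cleaved LiveBLAzer B/G FRET substrate served as readout. VDR-bla cells had been treated 16 h at 37C with test compounds in DMSO, following a 4 h settling period, and substrate was loaded for 2 h at RT.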

[19] = target: Vitamin D3 receptor (Homo sapiens) (UniProt P11473); assay: qHTS assay to identify small molecule antagonists of the vitamin D receptor (VDR) signaling pathway (AID 743223; active = well fitted inhibition curve with a large enough effect in the signal ratio in the repeat runs, not every such curve was filed as active; the % refers to the signal ratio)
Summary of the method: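 Inhibition of agonist-driven VDR signalling is scored in VDR-bla cells: 3 nM final 1alpha,25-dihydroxyvitamin D3 plus compound, 16 h at 37C, then beta-lactamase detection by FRET substrate fluorescence after 2 h.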

[20] = target: Peroxisome proliferator-activated receptor delta (Homo sapiens) (UniProt Q03181); assay: qHTS assay to identify small molecule antagonists of the peroxisome proliferator-activated receptor delta (PPARd) signaling pathway (AID 743215; active = well fitted inhibition curve with a large enough effect in the signal ratio in the repeat runs, not every such curve was filed as active; the % refers to the signal ratio; note: series mostly up to about 62 µM)
Summary of the method: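 Plated HEK293H PPARd-bla cells rested 5 h at 37 C and 5% CO2. Compound, then agonist L165041 at 300 nM final, was added; 17 h at 37 C followed. Substrate loading, 2 h room temperature, fluorescence measured.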
% is set by controls: 0 for no effect and ±100 for the full control effect.

CCCCOC(=O)C(=O)OCCCC
inactive: Potency [1] | Potency [2] | Potency [3] | outcome [4] | Potency [5] | outcome [6] | Potency [7] | outcome [8] | outcome [9] | outcome [10] | outcome [11] | outcome [12] | outcome [13] | Potency [14] | outcome [15] | outcome [16]

OC(CCN1CCCCC1)(c1ccccc1)c1ccccc1
inactive: Potency [1] | Potency [3] | outcome [4] | Potency [5] | outcome [6] | Potency [7] | outcome [8] | outcome [9] | outcome [11] | outcome [17] | Potency [14] | outcome [16]
active: Potency [2] 21.1 µM

C=C(C)C(=O)OCCCCCCOC(=O)C(=C)C
inactive: Potency [1] | Potency [2] | Potency [3] | outcome [4] | Potency [5] | outcome [6] | Potency [7] | outcome [8] | outcome [9] | outcome [10] | outcome [11] | outcome [17] | Potency [14] | outcome [16] | outcome [18] | outcome [19]

C[N+](C)(C)CC(O)CCl (configuration not stated)
inactive: Potency [1] | Potency [2] | Potency [3] | outcome [4] | Potency [5] | outcome [6] | Potency [7] | outcome [8] | outcome [9] | outcome [10] | outcome [11] | outcome [17] | Potency [14] | outcome [16] | outcome [18] | outcome [19]

BrC/C=C/CBr
inactive: Potency [1] | Potency [2] | Potency [3] | outcome [4] | Potency [5] | outcome [6] | outcome [8] | outcome [9] | outcome [10] | outcome [11] | outcome [12] | outcome [17] | outcome [13] | Potency [14] | outcome [15] | outcome [16]

CCOC(=O)CC(CC(=O)OCC)(OC(C)=O)C(=O)OCC
inactive: Potency [1] | Potency [2] | Potency [3] | outcome [4] | Potency [5] | Potency [7] | outcome [8] | outcome [9] | outcome [10] | outcome [11] | outcome [17] | outcome [13] | Potency [14] | outcome [16] | outcome [18] | outcome [19]

CCCCCCCCCCCCC
inactive: Potency [1] | Potency [2] | Potency [3] | outcome [4] | Potency [5] | outcome [6] | outcome [8] | outcome [9] | outcome [10] | outcome [12] | outcome [15] | outcome [16] | outcome [18]

Cc1ccccc1C
inactive: Potency [1] | Potency [2] | Potency [3] | outcome [4] | Potency [5] | outcome [6] | Potency [7] | outcome [9] | outcome [10] | outcome [11] | outcome [12] | outcome [20] | Potency [14] | outcome [16] | outcome [18]

C=COCCOCCOC=C
inactive: Potency [1] | Potency [2] | Potency [3] | outcome [4] | Potency [5] | outcome [6] | outcome [8] | outcome [9] | outcome [10] | outcome [11] | outcome [12] | outcome [17] | outcome [20] | outcome [13] | Potency [14] | outcome [15] | outcome [16] | outcome [18]

CC(C)SCc1ccco1
inactive: Potency [1] | Potency [2] | Potency [3] | outcome [4] | Potency [5] | outcome [6] | Potency [7] | outcome [9] | outcome [10] | outcome [11] | outcome [17] | outcome [20] | Potency [14]

O=c1[nH]c(=O)c2ccccc2o1
inactive: Potency [1] | Potency [2] | Potency [3] | outcome [4] | Potency [5] | outcome [6] | Potency [7] | outcome [9] | outcome [10] | outcome [17] | Potency [14] | outcome [15] | outcome [16]

O=C(O)c1ccccc1C(=O)Nc1ccc(S(=O)(=O)Nc2nccs2)cc1
inactive: Potency [1] | Potency [2] | Potency [3] | outcome [4] | Potency [5] | Potency [7] | outcome [8] | outcome [9] | outcome [10] | outcome [11] | outcome [12] | outcome [17] | outcome [20] | outcome [16] | outcome [18] | outcome [19]

CCCCCCCCCCCCCCCC(=O)NCCO
inactive: Potency [1] | Potency [2] | Potency [3] | outcome [4] | Potency [5] | outcome [6] | outcome [8] | outcome [9] | outcome [10] | outcome [11] | outcome [12] | outcome [17] | outcome [13] | Potency [14] | outcome [15] | outcome [16] | outcome [18] | outcome [19]

CCC(O)C(C)(C)C (configuration not stated)
inactive: Potency [1] | Potency [2] | Potency [3] | outcome [4] | Potency [5] | outcome [6] | Potency [7] | outcome [9] | outcome [10] | outcome [11] | outcome [12] | outcome [15] | outcome [16]

O=c1[nH]c(=O)c2[nH]c(=O)[nH]c2[nH]1
inactive: Potency [1] | Potency [2] | Potency [3] | outcome [4] | ratio activity, negative = inhibition [5] -6.65% [at 13.2 µM] | activity change, negative = cytotoxicity [6] -35.1% [at 13.2 µM] | activation [7] 2.83% [at 8.36 µM] | activity change, negative = cytotoxicity [9] -0.886% [at 13.2 µM] | activation [10] -0.669% [at 13.2 µM] | activation [12] 2.22% [at 13.2 µM] | viability change, negative = cytotoxic [17] -1.61% [at 13.7 µM] | ratio activity, negative = inhibition [20] -0.0973% [at 13.7 µM] | viability change, negative = cytotoxic [14] 18.5% [at 13.2 µM] | activity change, negative = cytotoxicity [16] 0.395% [at 13.2 µM]

NS(=O)(=O)c1ccccc1OC(F)(F)F
inactive: Potency [1] | Potency [2] | Potency [3] | outcome [4] | Potency [5] | outcome [6] | outcome [8] | outcome [9] | outcome [10] | outcome [17] | Potency [14] | outcome [15] | outcome [16] | outcome [18] | outcome [19]

CC(=O)/C=C/c1ccco1
inactive: Potency [1] | Potency [2] | Potency [3] | outcome [4] | outcome [6] | Potency [7] | outcome [8] | outcome [9] | outcome [10] | outcome [11] | outcome [12] | outcome [20] | outcome [13] | Potency [14] | outcome [15] | outcome [16] | outcome [18] | outcome [19]

COC(/C=C(\C)CCC=C(C)C)OC
inactive: Potency [1] | Potency [2] | Potency [3] | outcome [4] | Potency [5] | outcome [6] | outcome [8] | outcome [9] | outcome [11] | outcome [12] | outcome [17] | outcome [20] | outcome [13] | Potency [14] | outcome [15] | outcome [16] | outcome [18] | outcome [19]
